Sampled rows, rich in hits. Any-hit rate of the full collection: about 12%.
Pf growth 96h: P. falciparum growth inhibition at 96 hours. P. falciparum luciferase reporter growth, 96 h. 320,000 tested, 6.9% active. AID 504834. Potency, µM (titrated, usually from 28.7 µM), without a hit: at the top dose activity change, negative = inhibition, actives largely listed as inhibitors; also: % is scaled to controls: 0 for no effect and ±100 for the full control effect
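P. falciparum expressing integrated firefly luciferase grown in erythrocytes (2% hematocrit, 0.05% parasitemia final) with compounds for 96 hours at 37 C, 5% CO2. Growth inhibition read as loss of luminescence after adding luciferase detection reagent.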
Pf growth 48h: P. falciparum growth inhibition at 48 hours (one generation). P. falciparum luciferase growth in erythrocytes, 48 h. Potency, µM (series often up to 28.7 µM), for inactives: top-dose activity change, negative = inhibition, actives largely listed as inhibitors. 310,000 tested, 5.9% active; also: % is scaled to controls: 0 for no effect and ±100 for the full control effect
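Luciferase-expressing P. falciparum in infected erythrocytes (2% hematocrit, 0.1% parasitemia final) in RPMI 1640/0.5% Albumax were exposed to compound for 48 hours at 37 C, 5% CO2; growth read as luminescence.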
Sm TGR block: S. mansoni TGR enzyme inhibition | 360,000 tested, 3% active | purified TGR, DTNB reduction, TNB absorbance 405 nm | Potency, µM (titrated, usually from 114 µM), for the others: at the highest dose activity change, negative = inhibition, hits mostly inhibitors | Q962Y6 | AID 485364; also: % is scaled to controls: 0 for no effect and ±100 for the full control effect; nearly all actives have a fitted effect of over 60% in size
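Kinetic colorimetric format: TGR-catalysed, NADPH-driven DTNB reduction monitored via TNB absorbance. Enzyme dispensed at 20 nM; compound exposure 15 min at room temperature before reaction start.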
SARS PLP yeast: inhibitors of SARS-CoV papain-like protease in yeast | Potency, µM (top dose mostly 32.9 µM), without a hit: at the top dose activity, positive = growth rescue, hits mostly activators | S. cerevisiae expressing SARS-CoV PLpro, growth rescue | 330,000 tested, 0.19% active | AID 485353; calls by dose curve; also: 0% is about no effect; nearly all actives have a fitted effect of over 55% in size
Starred values were filed as active, the others as inactive; ? = inconclusive; . = no result shown; [ ] = remark or other dose. Unless noted, calls follow the shape of the dose curve; as a rule, active = well fitted curve in the direction sought with a large enough effect; inconclusive = small, poorly fitted or top-dose-only effect, or another doubt; inactive = no such curve, though single readings can be large; an effect the other way counts as inactive or inconclusive. Potency is read from the fitted curve at half-maximal effect.

SMILES	Pf growth 96h	Pf growth 48h	Sm TGR block	SARS PLP yeast
Cc1ccc(-n2ncc3c2CC(C)(C)CC3NC(=O)c2ccccn2)cc1 (stereo unspecified)	14.7µM*	-19.5%	-6.6%	-10.5%
CCOc1ccc(-c2cc(NC(=O)c3ccccc3)c(C(=O)OC)s2)cc1	.	.	-2.1%	.
O=C(NCc1ccco1)c1cccc(S(=O)(=O)N2CCCC2)c1	?	1.7%	50.1µM*	1.8%
NC(=O)COC(=O)c1ccccc1OCc1ccc(Cl)cc1	18.0%	-10.9%	-11.8%	-1.4%
COc1ccc(S(=O)(=O)N2CCOC2CNC(=O)C(=O)NCc2ccccn2)cc1C (stereo unspecified)	10.5%	0.9%	5.2%	19.0%
NC(=O)c1cnn2c(-c3ccc(Cl)cc3Cl)ccnc12	2.4%	3.2%	-10.0%	7.1%
C=CCN1C(=O)/C(=C2/Sc3ccc(OC)cc3N2C)SC1=Nc1ccccc1	-54.9%[1.15 µM]	18.6%	11.4%	0.3%
COc1ccc(CCN(C)CCCC(C#N)(c2cc(OC)c(OC)c(OC)c2)C(C)C)cc1OC (stereo unspecified)	5.22µM*	11.7µM*	-0.5%	0.4%
O=C1CC(N2CCN(c3ccccn3)CC2)C(=O)N1c1ccc(F)cc1 (stereo unspecified)	?	8.7%	?	-7.2%
O=C(CN(CC1CCCO1)C(=O)CNS(=O)(=O)c1ccc(F)cc1)NC1CCCCC1 (stereo unspecified)	2.6%	25.9%	89.3%	-5.0%
CCOC(=O)c1c(C)n(C)c2ccc(OCC(O)Cn3c(C)nc4ccccc43)cc12 (stereo unspecified)	.	10.4µM*	0.4%	-2.0%
COCCn1c(-c2ccc(-c3ccccc3Cl)o2)nc2c1c(=O)[nH]c(=O)n2CC(C)C	33.5%	-4.0%	31.6µM*	1.2%
Cc1cc(C)cc(NC(=O)c2nnn(Cc3cc(C)ccc3C)c2N)c1	10.4µM*	?	-5.7%	-7.6%
CCN(CC)CCCNc1nc2cc(OC)c(OC)cc2c2nc(-c3ccccc3)nn12	22.2%	2.33µM*	2.8%	3.1%
Oc1c(C(c2ccco2)N2CCN(C(c3ccccc3)c3ccccc3)CC2)sc2ncnn12 (stereo unspecified)	4.15µM*	.	?	-4.3%
O=C(NCc1ccco1)c1ccc(S(=O)(=O)c2cccc(S(=O)(=O)N3CCOCC3)c2)cc1	.	?	50.1µM*	?
O=C(O)c1ccc(NC(=O)c2cn(-c3ccccc3)nc2-c2cccc(Cl)c2)cc1	11.7µM*	3.0%	0.0%	2.3%
CCC1CCCCN1CCCNC(=O)c1ccc2c(c1)N(Cc1cccc(C)c1)C(=O)c1ccccc1S2(=O)=O (stereo unspecified)	.	.	8.2%	.
COc1ccccc1NC(=O)c1sc2ncn(Cc3ccc(C)cc3)c(=O)c2c1C	?	?	-1.7%	-4.4%
COc1ccc2c(c1)-c1c(sn(-c3ccc(OC)c(OC)c3)c1=S)C(C)(C)N2	10.4µM*	?	-1.5%	-2.8%
COc1ccc(NC(=O)c2cn(CCC#N)nc2-c2ccccc2)cc1	0.0%	-3.0%	-3.0%	4.0%
COc1cccc(Cn2nc3c4cc(F)ccc4n(Cc4ccc(F)cc4)cc-3c2=O)c1	1.65µM*	-0.9%	1.4%	-1.0%
Cc1ccc(C(C)C)c(OCC(=O)NC2CCN(C)CC2)c1	45.7%	-24.2%	-16.4%	28.3%
CCCn1c(-c2cccc(F)c2)nc2c1c(=O)[nH]c(=O)n2Cc1ccccc1	-29.2%	-4.0%	4.9%	0.4%
CCc1ccccc1N(CC(=O)N1CCCCCC1)S(C)(=O)=O	-42.7%	-11.2%	0.0%	1.9%
SMILES	Pf growth 96h	Pf growth 48h	Sm TGR block	SARS PLP yeast
O=C(c1ccco1)N1CCN(CC(O)COc2ccc(Br)cc2)CC1 (stereo unspecified)	-1.5%	22.2%	44.7µM*	0.5%
O=C(COC(=O)c1ccc(O)cc1)Nc1ccc2c(c1)OCO2	.	.	.	0.3%
CSc1ncc(C(=O)Nc2ccc(Br)cn2)c(C)n1	1.85µM*	?	?	0.0%
Cc1cccc(-n2c(SCC(=O)NC3CCCC3)nnc2-c2ccoc2C)c1	21.8%	13.1µM*	-13.6%	-1.7%
CC(C)C[C@H](NC(=O)c1nc[nH]c1C(=O)NCCCCCNC(=O)OC(C)(C)C)C(=O)OC(C)(C)C	?	7.38µM*	-6.1%	-1.0%
O=C(CNC(=O)c1ccco1)NNC(=O)c1n[nH]c(=O)c2ccccc12	.	.	.	0.1%
CCOC(=O)c1ccccc1NC(=O)Cn1ncc2c1-c1ccccc1OC2	.	.	3.6%	.
c1ccc(OCc2nn3c(-c4cccnc4)nnc3s2)cc1	11.7µM*	?	-15.5%	-2.3%
CCOCCc1nn2c(=O)cc(CSCC(=O)Nc3ccccc3)nc2s1	-19.9%	?	1.1%	7.4%
Cc1ccc(C(=O)N/C(=C\c2cn(S(=O)(=O)N(C)C)c3ccccc23)C(=O)NCCN2CCOCC2)cc1	?	?	-23.6%	-2.9%
CCCCOc1cccc(C(=O)Nc2sc3c(c2C(=O)OCC)CCCC3)c1	.	.	7.2%	.
Cc1ccc2cc(CN(Cc3ccco3)C(=O)C3CCCCC3)c(=O)[nH]c2c1C	5.5%	?	4.8%	-3.9%
COc1ccc(NC(=O)CSc2nc(-c3cccs3)cc(C(F)(F)F)n2)c(OC)c1	.	.	4.4%	.
COc1cc2c(cc1OC)CN(c1ccc(F)cc1[N+](=O)[O-])CC2	15.1%	2.6%	?	-4.5%
CCc1c(C(C)S(=O)(=O)c2ccccc2)[nH]c(=O)n1CC (stereo unspecified)	-1.6%	4.1%	1µM*	0.8%
Cc1ccc(CNC(=O)CCS(=O)(=O)c2ccc(Br)s2)o1	?	9.2%	10µM*	-6.2%
O=C(/C=C/c1cccnc1)/C=C/c1cccnc1	?	?	3.16µM*	-6.9%
COc1cccc(Oc2cn[nH]c2-c2ccc(O)cc2O)c1	18.5%	5.22µM*	1.2%	-1.9%
CCc1cc(=O)oc2c(C)c(OC(C)C(=O)NCCCn3ccnc3)ccc12 (stereo unspecified)	?	-14.5%	10.5%	-9.9%
O=C(NCc1ccc2c(c1)OCO2)C(=O)NCC1OCCCN1S(=O)(=O)c1ccc(F)cc1 (stereo unspecified)	?	9.9%	-4.3%	-1.9%
COc1ccc(C(C(=O)NC(C)(C)C)N(C(=O)CNC(=O)c2cccs2)c2cccnc2)cc1OC (stereo unspecified)	?	19.6%	3.4%	-0.1%
COc1ccc(Cl)cc1NS(=O)(=O)c1cccc(C(=O)NCC2(N(C)C)CCCCC2)c1	14.7µM*	?	-4.1%	-4.4%
N=C(N)SCc1ccc(O)c([N+](=O)[O-])c1	47.8%	49.6%	44.7µM*	-0.4%
O=C(NCC(c1ccco1)N1CCCCC1)c1cc2c(s1)CCCC2 (stereo unspecified)	1.65µM*	8.28µM*	-23.7%	5.6%
O=C(CN1CC(c2ccccc2)CC1=O)NCc1ccc(F)cc1 (stereo unspecified)	4.15µM*	20.6%	-16.5%	-17.9%
COc1cccc(/C=C/C(=O)Nc2ccc3nc4n(c(=O)c3c2)CCCC4)c1OC	?	2.08µM*	-2.2%	1.2%
Cc1cccc(-n2c(SCC(=O)Nc3ncc(Cl)cc3Cl)nc3ccccc32)c1	4.65µM*	?	4.0%	-28.6%
OC[C@@H]1[C@@H](c2ccc(Cl)cc2)C(c2ccc(F)cc2)=NN1c1ccccc1	.	.	.	-79.6%

High-throughput results: PubChem, National Center for Advancing Translational Sciences (NCATS)
